Each structure is given as a SMILES string. The full ranking holds about 110,000 compounds; the median of “z-score” is about -0.1, and the highest 2% start at about 2. What follows is part of a selection rich in the highest values, with near analogues and random picks from the rest. Active and inactive are the calls of the source.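 Rule for the calls: active = z-score in the third read window above 3 or below -3; inactive = the rest.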

Drawing on PubChem BioAssay AID488969 (Vanderbilt High Throughput Screening Facility, 2010), this text covers z-score for 114 compounds.

This assay deals with Metabotropic glutamate receptor 8 (Rattus norvegicus) (UniProt P70579). Kind of assay: mGluR8 Gi/Go-coupled signaling modulation – cell-based, rat, thallium flux, HTS, primary screen (AID 488969). The note with it: HEK293 rat mGluR8, GIRK (G protein-gated inwardly rectifying potassium channel) thallium flux, FluoZin2; at 10 µM; stronger effect = higher value; submaximal glutamate (EC20) added with thallium.
Metabotropic glutamate receptor 8 (Rattus norvegicus), sequence (P70579 whole entry, looked up): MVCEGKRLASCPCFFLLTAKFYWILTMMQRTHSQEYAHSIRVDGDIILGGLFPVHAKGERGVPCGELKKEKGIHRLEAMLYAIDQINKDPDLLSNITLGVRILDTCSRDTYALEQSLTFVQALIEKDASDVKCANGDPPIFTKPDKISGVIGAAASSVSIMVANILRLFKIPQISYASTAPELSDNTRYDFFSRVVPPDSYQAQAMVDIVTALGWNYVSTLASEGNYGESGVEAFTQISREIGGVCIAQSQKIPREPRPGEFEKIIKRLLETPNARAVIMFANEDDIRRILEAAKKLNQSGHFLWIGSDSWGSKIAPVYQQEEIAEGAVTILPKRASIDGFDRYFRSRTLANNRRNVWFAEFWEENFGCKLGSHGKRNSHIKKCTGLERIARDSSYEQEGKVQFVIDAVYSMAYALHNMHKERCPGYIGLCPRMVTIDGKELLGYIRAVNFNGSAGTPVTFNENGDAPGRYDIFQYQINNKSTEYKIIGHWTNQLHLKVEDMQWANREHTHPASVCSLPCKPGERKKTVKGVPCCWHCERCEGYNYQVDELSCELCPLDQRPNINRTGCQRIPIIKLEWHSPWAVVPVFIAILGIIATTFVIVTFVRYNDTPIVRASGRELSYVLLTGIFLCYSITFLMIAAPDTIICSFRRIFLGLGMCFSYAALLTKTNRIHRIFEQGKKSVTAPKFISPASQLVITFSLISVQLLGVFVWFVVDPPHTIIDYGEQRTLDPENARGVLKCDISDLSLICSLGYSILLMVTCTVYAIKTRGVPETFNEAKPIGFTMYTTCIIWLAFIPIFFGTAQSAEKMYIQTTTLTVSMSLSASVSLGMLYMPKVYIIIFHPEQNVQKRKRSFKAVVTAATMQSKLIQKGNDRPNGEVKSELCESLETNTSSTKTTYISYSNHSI
For the compound `CCCCC1CC1C(=O)Nc1ncc2c(n1)CC(C)(C)CC2=O` (centres undefined), the z-score turned out to be -0.185.

For the compound `O=c1c(O)c(-c2cccs2)oc2ccc(Cl)cc12`, the z-score was 14.1 (active). The figure for `CC(C)NC(=S)N/N=C/c1ccc(N2CCOCC2)cc1` is 0.522. Compound `CCSc1nnc(-c2cc3c(s2)-c2ccccc2CC3)o1` gave a z-score of 0.000914. The compound `CSc1nc(C)cc(OCC(=O)N2CCOCC2)n1` returned a z-score of 0.387. For the compound `COc1cc(C=O)c(Br)cc1OC1CCCC1`, the z-score came out at 2.09.

`O=C(Cn1nc(Cl)nc1Cl)c1cc2ccccc2oc1=O` gave a z-score of -0.931. In the case of `CC1CCN(c2ccccc2NC(=O)c2ccc(F)cc2)CC1` it was -0.52; in that of `CCOc1cc(C2C(C#N)=C(N)Oc3n[nH]c(C)c32)ccc1OCCN1CCOCC1` (centres undefined), -0.102. Take `Cc1cc(C)nc(NS(=O)(=O)c2ccc(NC(=O)c3ccc(S(=O)(=O)N4CC(C)OC(C)C4)cc3)cc2)n1` (centres undefined): the z-score is -0.605. In the case of `CCCOc1ccc(C(=O)NNC(=S)NC(C)=O)cc1`, the z-score is 0.435. With `CCc1ccc2c(c1)c(N=NC1=NC(=O)CS1)c(O)n2C`, the z-score came out at 2.09. As for `CN1CCN(C(=O)c2ccc(-c3nn(C)c(=O)c4ccccc34)cc2)CC1`, the z-score amounted to -0.877. `CCCCOC(=O)c1ccc(NC(=S)NC(=O)c2c(Cl)cnn2CC)cc1`: the z-score was 8.06 (active). `O=C(NC(=S)NCCc1ccccc1)c1ccccc1` returned a z-score of 1.9.

For the compound `CCc1ccc(-c2nc(CN3CCC(C(=O)N4CCN(c5ccccc5)CC4)CC3)c(C)o2)cc1`, the z-score is 2.2. `Cc1ccc(OCC(=O)N/N=C\c2ccncc2)c(C)c1` displayed a z-score of 1.4.

In turn, `COc1ccc(NC(=O)Nc2ncn(Cc3cccc(C(F)(F)F)c3)n2)cc1OC` showed a z-score of 0.0572.

As to `CCCc1cc(=O)[nH]c(SCC(=O)NC(=O)OCC)n1`, the z-score is -0.0127. `COc1cc(CNc2ccc(CNc3ncn[nH]3)cc2)ccc1OCc1ccccc1`: the z-score is -0.026. In the case of `C/C(=N\NC(=O)c1csc(C)c1C)c1ccc(Cl)s1` it was 3.54 (active); in that of `CCn1c(SCC(=O)Nc2nnc(C)s2)nnc1-c1ccco1`, -0.0211. In the case of `S=C(NN=C(C1CC1)C1CC1)Nc1ccccc1` it was 4.43 (active); in that of `COc1cc(OC)cc(-c2nnc(Nc3nc4c(F)cccc4s3)o2)c1`, 9.94 (active). `COc1ccc(CNC(=O)CN(c2cc(C)cc(C)c2)S(=O)(=O)c2c(C)noc2C)cc1`: the z-score was -0.0907. With `CN(C)S(=O)(=O)c1ccc(NC(=O)c2ccc(Br)o2)cc1`, the z-score was found to be 0.638. In turn, `CC(C)n1c2ccccc2c2nc3ccccc3nc21` showed a z-score of -0.47.

With `CN(NC(=O)Nc1ccc(Cl)cc1)c1ncc(C(F)(F)F)cc1Cl`, the z-score was 0.137.

`Cn1c(NC(=O)c2cccs2)c(-c2cccs2)c(=O)c2ccccc21`: the z-score came out at 0.899. The figure for `COc1ccccc1NC(=O)COC(=O)c1ccc2c(c1)nc(C)n2-c1ccccc1` is -0.283; for `Cn1c(=O)oc2cc(S(=O)(=O)NC3CCN(Cc4ccccc4)CC3)ccc21` it is -0.316; for `CC1CCCC(C)N1c1nnc(NC(=O)c2cc(-c3ccc(Br)cc3)on2)s1` (centres undefined) it is 2.04. In turn, `O=C(COC(=O)C1=Cc2ccccc2OC1)NC1CCCC1` showed a z-score of -0.184. In the case of `CCOC(=O)c1c(C)[nH]c(C2=NNC(=Nc3ccccc3OC)SC2)c1C`, the z-score is -0.32. In the case of `Brc1ccc(-c2nc(-c3cccnc3)no2)o1`, the z-score was determined as -0.481. With `FC(F)(F)c1cccc(-c2nnc3ccc(C(F)(F)F)cn23)c1`, the z-score is 0.312. In the case of `CN(C)C(CNC(=O)CCCc1c[nH]c2ccccc12)c1ccco1` (centres undefined), the z-score was -0.0945. In the case of `O=C(NC(=S)N1CCCCC1)c1cccs1` it was 0.578; in that of `O=C(Oc1ccc(Br)cc1C(=S)N1CCCCC1)c1cc([N+](=O)[O-])cc([N+](=O)[O-])c1`, 0.762.

`CCN(CC)CCCN1C(=O)c2oc3ccccc3c(=O)c2C1c1cccnc1` (centres undefined): the z-score is 0.402.

Compound `Cc1ccccc1-c1nc(-c2ccc(NC(=O)c3ccc(Br)o3)cc2)no1` gave a z-score of 0.0114. With `CCCCOP(=O)(OCCCC)C(O)c1ccc(Br)cc1` (centres undefined), the z-score was -0.269. For `c1ccc(-c2noc(CSc3nnnn3-c3ccccc3)n2)cc1`, the z-score stood at 2.18. Take `CCC(C)NC(=O)c1ccccc1C(=O)NC(C)CC` (centres undefined): the z-score turned out to be 0.631. The figure for `COc1ccc2cc(C(=O)OC(C)C)sc(=O)c2c1OC` is -0.229. The figure for `Cc1ccc(-n2c(CSc3nc(C)cc(C)n3)nnc2SCC(=O)NCc2ccco2)cc1` is 8.78 (active).

`COc1ccc(CCNC(=O)CSc2nnc(CNC(=O)c3ccco3)o2)cc1OC` yielded a z-score of 0.382. `CCOc1cc(C2C(C#N)=C(N)OC(C)=C2C(C)=O)cc(Br)c1O` (centres undefined): the z-score is -1.08. The figure for `CC(C)CCNC(=O)C(C)N(C(=O)Cn1nnc(-c2ccc(F)cc2)n1)C1CCCC1` (centres undefined) is 2.82; for `O=C(CSCCO)Nc1cccc(C(F)(F)F)c1` it is 0.657.

Turning to `C=CCNC(=O)COc1ccc(Br)cc1Cl`, the z-score was found to be 0.0502. `CC1(C)N=C(N)N=C(N)N1c1ccc(F)cc1F` had a z-score of -0.421.

The compound `Cc1cc(C)nc(NS(=O)(=O)c2ccc(NC(=O)CCC3COc4ccccc4O3)cc2)n1` (centres undefined) gave a z-score of -0.4. Compound `CN(C(=O)COC(=O)c1ccccc1SCC(=O)NC1CCCCCCC1)C1CCS(=O)(=O)C1` (centres undefined) yielded a z-score of -0.32. In turn, `O=C(CCCOc1ccccc1)Nc1ccc2c(c1)OCCO2` had a z-score of 0.0498. Consider `O=C(COC(=O)C1CC2C=CC1C2)Nc1ccccc1` (centres undefined), for which the z-score is 0.0334. Consider `Cc1cc(C2=NNC(=NCc3ccccc3)SC2)c(C)n1-c1c(C)n(C)n(-c2ccccc2)c1=O`, for which the z-score came out at -0.278. As for `CC1CC(C)CN(CC(=O)Nc2ccc3c(c2)OCCO3)C1` (centres undefined), the z-score was determined as -0.603. The compound `COCCOC(=O)C(C#N)c1nc2ccccc2nc1N1CCCC1` (centres undefined) had a z-score of -0.268. For the compound `COn1c(SC(C)C)nc2ccccc2c1=O`, the z-score is -0.948. The figure for `Cc1cccc(Nc2nc(N)c([N+](=O)[O-])c(NCc3ccco3)n2)c1` is 2.38.

The compound `CCc1ccc(NCc2nc3ccccc3c(=O)[nH]2)cc1` came in with a z-score of -0.644. `CCn1nc([N+](=O)[O-])c(C(C#N)c2nc3cc(C(F)(F)F)ccc3s2)c(Cl)c1=O` (centres undefined) returned a z-score of 2.97. With `NC(=O)C1CCCN(S(=O)(=O)c2ccccc2)C1` (centres undefined), the z-score stood at -0.127. In the case of `CCOCC(=O)Nc1cc([N+](=O)[O-])ccc1C` it was -0.688; in that of `COc1ccccc1CC(=O)N(CCC#N)CCC#N`, -0.512; in that of `Cc1ccc(NC(=O)CSc2nnc(-c3ccncc3)n2C)cc1C`, -0.215. Regarding `COc1ccc(Cn2c(O)c(C=Nc3ccc(OC)cc3)c3ccccc3c2=O)cc1`, the z-score is -0.178. In the case of `CCOc1ccc(CNC(=O)C2CCCN(S(C)(=O)=O)C2)cc1OC` (centres undefined) it was 0.258. The compound `CCCOC(=O)c1ccc(OCC(O)CN2C(=O)NC(C)(C)C2=O)cc1` (centres undefined) displayed a z-score of 0.307.

`OC1(c2cccc(F)c2)CCN(Cc2ccncc2)CC1` yielded a z-score of -0.584.

Regarding `CC(=O)Nc1ccc(C(=O)OC2CCCCC2=O)cc1` (centres undefined), the z-score is 0.0145. As to `O=C(CN1C(=O)/C(=C/c2ccccc2F)Oc2ccccc21)N1CCN(c2ccccn2)CC1`, the z-score is 6.44 (active).

Compound `N#CC1(Cc2ccccc2)c2ccccc2C=CN1C(=O)c1ccccc1` (centres undefined) registered a z-score of -0.211. Compound `COc1ccc2[nH]c3c(Cl)ncnc3c2c1` gave a z-score of -0.502. In the case of `Cc1c(C(=O)O)[nH]c2c1C(=O)CC(c1ccccc1)C2` (centres undefined), the z-score is -0.21. Consider `CCCCN(C)C1=Nc2cccc3cccc1c23`, for which the z-score was 3.17 (active). The figure for `CCOc1ccc(C(=O)Nc2nc(C)cc(C)n2)cc1[N+](=O)[O-]` is -0.36; for `c1ccc(CN2CCOCC2)cc1` it is 0.378; for `CC(=O)c1cnn(-c2nc3c(C)cccc3s2)c1C` it is -0.111. Consider `CCNC(=S)NNC(=O)c1cccc(Br)c1`, for which the z-score worked out at 0.0953. The figure for `CCCCCn1nc(-c2ccccc2)c2nc3ccccc3nc21` is 14.9 (active); for `COc1ccccc1NC(=O)COc1ccccc1` it is 0.137. As to `COC(=O)c1ccc(COC(=O)c2ccc(CS(=O)(=O)c3ccc(C)cc3)cc2)cc1`, the z-score was -0.331. `CC(C)c1ccc(S(=O)(=O)c2nnn3c2nc(N2CCCCC2)c2ccccc23)cc1` yielded a z-score of -0.645.

On to `O=C(Nc1ccccc1N1CCOCC1)c1ccccc1[N+](=O)[O-]`, for which the z-score is -0.093. Regarding `COC(=O)C1=C(C)N(C)C(=O)NC1c1ccccc1` (centres undefined), the z-score is -0.573. In the case of `Nc1nc(SCc2ccc([N+](=O)[O-])cc2)c2ncn(C3OC(CO)C(O)C3O)c2n1` (centres undefined) it was 2.28. In turn, `C/C(N)=C(/C#N)C(=O)CSc1nnc(Nc2ccccc2C)s1` registered a z-score of -0.126.

Compound `CCc1ccccc1NC(=O)CSc1nc2c(c(-c3ccco3)c1C#N)CCCC2` gave a z-score of 0.16. On to `O=C(NNC(=O)[C@@H]1CCCC[C@@H]1C(=O)O)c1cccs1`, for which the z-score is 0.534. In turn, `Cc1ccc(NC(=O)CCn2cccc2)cc1Cl` came in with a z-score of -0.079.

As to `CCCCn1c(O)c(N=Nc2ccccn2)c2ccccc21`, the z-score turned out to be 2.97. As for `CC(C)OCCCNC(=O)c1ccc(Br)cc1`, the z-score is 0.954. For `Cc1nc2cc(N3CCCCC3)c(NC(=O)c3ccncc3)cc2c(=O)n1Cc1ccc(Cl)cc1`, the z-score is -0.37. As for `COc1ccccc1CNC(=O)CSc1ccc(Br)cc1`, the z-score was 0.558.

Turning to `CN(C)C(=O)CN(c1ccc2c(c1)OCO2)S(C)(=O)=O`, the z-score came out at -0.0253. Regarding `CCCc1nc2ccccc2c(=O)n1/N=C/c1c(C)[nH]n(-c2ccc(C)cc2)c1=O`, the z-score was 1.38. In the case of `NC1=NC(=O)/C(=C\c2cccs2)S1` it was -0.0766; in that of `Cc1cccc(S(=O)(=O)NC(Cc2c[nH]c3ccccc23)C(=O)O)c1` (centres undefined), 2.17. In the case of `CC(=O)c1c(N)[nH]c(-c2ccccc2)nc1=S` it was 1.28; in that of `Cn1cccc1C1Nc2ccccc2NC2=C1C(=O)CC(C)(C)C2` (centres undefined), -0.491; in that of `O=c1c2ccccc2[nH]c(=S)n1CCC1=CCCCC1`, 0.577. As to `O=C(OCc1nc2ccccc2s1)C1CCN(S(=O)(=O)c2cccs2)CC1`, the z-score is 0.023.

Take `COC(=O)C1=C(C)NC(=O)/C1=C\c1cccs1`: the z-score was -0.512.

Consider `COc1ccc(/C=C/C(=O)NC(=S)NN2CCCCC2c2cccnc2)cc1` (centres undefined), for which the z-score was found to be 0.454. In the case of `COc1ccccc1C1(CCNS(=O)(=O)c2ccc(C)cc2)CCOC(C(C)C)C1` (centres undefined) it was -0.293; in that of `O=C(NCC1CCCO1)C(c1cccs1)N(Cc1cccs1)C(=O)c1ccc(-c2ccccc2)[nH]1` (centres undefined), -0.486; in that of `Cc1cccc(C(=O)N2CCC(Cc3ccccc3)CC2)c1[N+](=O)[O-]`, 8.23 (active). For the compound `O=C(N/N=C/C1CCCCC1)c1cc(Cl)ccc1O`, the z-score is 0.618.

Consider `Cc1sc2nc(C3CCCCC3)nc(SCC(=O)N3CC(=O)Nc4ccccc43)c2c1C`, for which the z-score was -0.0509.

`COCCn1c(SCC(=O)c2ccc3c(c2)OCCO3)nnc1-c1ccoc1C` registered a z-score of -0.231. In the case of `O=C(NNc1c2ccccc2nc2ccccc12)c1ccc(O)cc1` it was 2.21; in that of `COc1cccc(C(=O)NC(=S)N2CCN(c3ccc(C(F)(F)F)cc3[N+](=O)[O-])CC2)c1`, 4.68 (active).
